Source: PubChem BioAssay (NCATS)
Records with an inconclusive call do not appear. Active and inactive are the calls of the source. Calls come from the whole dose curve; as a rule, active = well fitted cell-killing curve with a large enough effect; inconclusive = small, poorly fitted or top-dose-only effect, or effect the other way; inactive = no such curve, though single readings can be large or run the other way.

Assay: Quantitative High-Throughput drug screen in 47 multiple myeloma cell lines against the NCATS MIPE library collection: LP1_DSMZ cell viability assay (AID 1918982); note: nearly all actives have a fitted effect of over 35% in size
Settings: LP1 myeloma viability, CellTiter-Glo ATP luminescence, 48 h; series mostly up to 45.8 µM
Summary of the method: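 Cells were exposed to library compounds for 48 hours, after which ATP was measured by CellTiter-Glo. Signal was taken as median relative luminescence units.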
Potency is the fitted concentration of half-maximal effect.

Row | SMILES | Potency
1 | Cc1ccc(NC(=O)C2(c3ccc4c(c3)OC(F)(F)O4)CC2)nc1-c1cccc(C(=O)O)c1 | 0.0662 µM (active)
2 | Cc1ccc(-c2ncn(-c3ccc(Nc4nccc(-c5cccc(N6CCOCC6)c5)n4)cc3)n2)cn1 | 0.132 µM (active)
3 | CCCCOc1c(C(=O)c2c(F)cc(C)cc2F)cnc2n[nH]cc12 | 3.32 µM (active)
4 | CC(=O)c1c(C)c2cnc(Nc3ccc(N4CCNCC4)cn3)nc2n(C2CCCC2)c1=O | 5.9 µM (active)
5 | O=c1[nH]nc(Sc2ncc([N+](=O)[O-])s2)n1-c1ccc2c(c1)OCCO2 | 6.62 µM (active)
6 | CC(NCc1ccc2c(c1)nc(NC(=O)c1ccc(-c3cn[nH]c3)s1)n2CC(C)(C)O)C(C)(C)C (stereo not given) | 0.469 µM (active)
7 | CC1(O)CC(c2nc(-c3ccc4ccc(-c5ccccc5)nc4c3)c3c(N)nccn23)C1 (stereo not given) | 0.235 µM (active)
8 | CC(C)(C)c1cnc(CSc2cnc(NC(=O)C3CCNCC3)s2)o1 | 0.105 µM (active)
9 | OCCCNc1cc(-c2ccnc(Nc3cccc(Cl)c3)n2)ccn1 | 0.105 µM (active)
10 | N#CCNC(=O)c1ccc(-c2ccnc(Nc3ccc(N4CCOCC4)cc3)n2)cc1 | 20.9 µM (active)
11 | CN1CC[C@@H](c2c(O)cc(O)c3c(=O)cc(-c4ccccc4Cl)oc23)[C@@H](O)C1 | 0.0662 µM (active)
12 | Cc1[nH]nc2ccc(-c3cncc(OC[C@@H](N)Cc4ccccc4)c3)cc12 | 4.18 µM (active)
13 | COC(=O)[C@]12CCC(C)(C)C[C@@H]1[C@@H]1C(=O)C=C3[C@@]4(C)C=C(C#N)C(=O)C(C)(C)[C@@H]4CC[C@@]3(C)[C@]1(C)CC2 | 0.743 µM (active)
14 | O=C(CCCCCCNC(=O)c1cnc(N(c2ccccc2)c2ccccc2)nc1)NO | 5.9 µM (active)
15 | CC=C1NC(=O)[C@H]2CSSCCC=C[C@H](CC(=O)N[C@H](C(C)C)C(=O)N2)OC(=O)[C@H](C(C)C)NC1=O | 0.0118 µM (active)
16 | CC1=C(CO)C(=O)O[C@@H]([C@@H](C)[C@H]2CC[C@H]3[C@@H]4C[C@H]5O[C@]56[C@@H](O)C=CC(=O)[C@]6(C)[C@@H]4CC[C@]23C)C1 | 0.187 µM (active)
17 | CC(=O)Nc1nc(C)c(-c2ccc(Cl)c(S(=O)(=O)NCCO)c2)s1 | 3.32 µM (active)
18 | O=C(Nc1cc(C(F)(F)F)cc(C(F)(F)F)c1)c1cc(Cl)ccc1O | 0.469 µM (active)
19 | O=C(Nc1cn[nH]c1-c1nc2ccc(CN3CCOCC3)cc2[nH]1)NC1CC1 | 4.69 µM (active)
20 | CNc1nccc(-c2cccnc2Oc2cc(C(=O)Nc3cccc(C(F)(F)F)c3)ccc2C)n1 | 23.5 µM (active)
